Potency, outcome and max response data for eleven molecules are collected here from PubChem BioAssay (Tox21).

“And” between values parts separate entries of the source, which are not always exact repeats. Equal entries are not always repeated. Records with an inconclusive call do not appear. Where a structure was tested more than once in an assay, its records may differ in their call. The source made the active and inactive calls. Unless noted, the call rests on the fitted dose curve; in most records, active means well fitted curve in the direction sought with a large enough effect in the repeat runs; inconclusive means weak or mixed curves; inactive means no such curve, though single readings can be large; an effect the other way counts as inactive or inconclusive.

The nature of test [1]: qHTS assay to identify small molecule agonists of the hypoxia (HIF-1) signaling pathway - cell viability counter screen (AID 1224844; calls by dose curve; further: nearly all actives have a fitted effect of over 50% in size). The method in brief:
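Cytotoxicity measured by CellTiter-Glo ATP luminescence in the wells also read for beta-lactamase signal. Cells were HRE-bla ME-180 (2,000/well, 0.5% dialyzed FBS), exposed to compounds for 17 h at 37C.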

The nature of test [2]: qHTS assay to identify small molecule agonists of H2AX (AID 1224845; active means well fitted activation curve with a large enough effect in the signal ratio in the repeat runs, not every such curve was filed as active; the % refers to the signal ratio; further: potency means the concentration at half of the fitted maximal effect). The method in brief: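 Wild-type CHO-K1 cells plated overnight, then exposed 3 hr at 37C to compounds at 15 concentrations (0.76% DMSO). Lysed, then HTRF anti-pH2AX(S139)-cryptate/anti-H2AX-d2 detection after 24 hr at room temperature; emissions 665 and 620 nm.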
For orientation: In qHTS, concentration-response curves come from the screen itself.

The nature of test [3]: qHTS assay to identify small molecule agonists of the hypoxia (HIF-1) signaling pathway (AID 1224846; active means well fitted activation curve with a large enough effect in the signal ratio in the repeat runs, not every such curve was filed as active; the % refers to the signal ratio). The procedure, abridged: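 Compounds added to ME-180 cells carrying hypoxia-response-element beta-lactamase reporter (0.5% dialyzed FBS, 5 h preplating), 17 h at 37C; agonist activity detected by CCF4-AM B/G FRET read-out.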
Test [4] in a line: qHTS assay to identify small molecule agonists of H2AX - cell viability counter screen (AID 1224847; calls by dose curve; further: nearly all actives have a fitted effect of over 30% in size; further: potency means the concentration at half of the fitted maximal effect). The method in brief:
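Wild-type CHO-K1 cells (10% FBS medium) were plated overnight at 37C, exposed to compounds at 15 concentrations for 3 hr at 37C (0.76% DMSO final), and viability was read as CellTiter-Glo luminescence after 30 min at room temperature.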

Test [5] is described as follows: qHTS RealTime-Glo MT Cell Viability Assay in HepG2 cells - 24 hour (AID 1224867). Further: nearly all actives have a fitted effect of over 50% in size. Further: potency means the concentration at half of the fitted maximal effect. The method in brief:
(§1)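 Compound treatment began 5 h after plating HepG2 cells (600/well) with NanoLuc luciferase and prosubstrate. Plates stayed at 37 C for 40 h; luminescence was captured at six time points, 0 h through 40 h.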

Test [6] can be described thus: qHTS RealTime-Glo MT Cell Viability Assay in HEK293 cells - 32 hour (AID 1224868). Further: nearly all actives have a fitted effect of over 50% in size. Further: potency means the concentration at half of the fitted maximal effect. The procedure, abridged:
(§2)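 Quantitative high-throughput screen of the Tox21 10K library in HEK293: cells and RealTime-Glo reagents plated together, compound added at 5 h, luminescence monitored through 40 h at 37 C.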

Test [7] is described as follows: A CellTox Green Cytotoxicity Assay to monitor cytotoxicity in HEK293 cells - 0 hour (AID 1224869). Further: nearly all actives have a fitted effect of over 50% in size. The method in brief: (§3)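 Fluorescence from a DNA-binding dye excluded by viable cells was measured repeatedly in the same HEK293 wells (600 cells/well) during continuous compound exposure at 37 C. Each assay gives one read point: 0, 8, 16, 24, 32 or 40 h.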
Test [8] in a line: qHTS RealTime-Glo MT Cell Viability Assay in HepG2 cells - 40 hour (AID 1224870). Further: nearly all actives have a fitted effect of over 50% in size. Further: potency means the concentration at half of the fitted maximal effect. The method in brief:
(§4)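 HepG2 cells mixed with RealTime-Glo MT reagents (NanoLuc plus cell-permeant prosubstrate) were seeded at 600 cells/well, incubated 5 h at 37 C/5% CO2, then pinned with compounds in DMSO; nonlytic luminescence tracked viability during 40 h treatment.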

Test [9] can be described thus: A CellTox Green Cytotoxicity Assay to monitor cytotoxicity in HEK293 cells - 40 hour (AID 1224871). Further: nearly all actives have a fitted effect of over 45% in size. Further: potency means the concentration at half of the fitted maximal effect. The method in brief:
as §3

Test [10] is described as follows: qHTS RealTime-Glo MT Cell Viability Assay in HEK293 cells - 16 hour (AID 1224872). Further: nearly all actives have a fitted effect of over 50% in size. Further: potency means the concentration at half of the fitted maximal effect. The procedure, abridged: as §2
The nature of test [11]: qHTS RealTime-Glo MT Cell Viability Assay in HepG2 cells - 8 hour (AID 1224873). Further: nearly all actives have a fitted effect of over 55% in size. The procedure, abridged: as §4
Test [12] is described as follows: qHTS RealTime-Glo MT Cell Viability Assay in HEK293 cells - 40 hour (AID 1224874). Further: nearly all actives have a fitted effect of over 50% in size. Further: potency means the concentration at half of the fitted maximal effect. The note with it: RealTime-Glo luminescence; max response: stronger effect = lower value. The procedure, abridged: (§5)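 Luminescence, which tracks viable cell number through reduction of the prosubstrate to a NanoLuc substrate, was read over continuous 37 C culture. Cells (600/well) were premixed with reagent and rested 5 h before 23 nL of compound in DMSO was pinned.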

Test [13] in a line: A CellTox Green Cytotoxicity Assay to monitor cytotoxicity in HepG2 cells - 16 hour (AID 1224876). Further: nearly all actives have a fitted effect of over 45% in size. Further: potency means the concentration at half of the fitted maximal effect. The method in brief:
(§6)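 Real-time cytotoxicity: fluorescence of a cell-impermeant cyanine dye binding DNA of dead HepG2 cells, measured repeatedly (0–40 h) during compound exposure at 37 C. Cells seeded 600/well with reagent, dosed after 5 h.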

Test [14] is described as follows: qHTS RealTime-Glo MT Cell Viability Assay in HepG2 cells - 32 hour (AID 1224877). Further: nearly all actives have a fitted effect of over 55% in size. Further: potency means the concentration at half of the fitted maximal effect. The procedure, abridged: as §1
Test [15] can be described thus: qHTS RealTime-Glo MT Cell Viability Assay in HEK293 cells - 0 hour (AID 1224880). Further: top concentration of the series differs between compounds; nearly all actives have a fitted effect of over 45% in size. The method in brief:
as §5

Test [16] in a line: A CellTox Green Cytotoxicity Assay to monitor cytotoxicity in HEK293 cells - 24 hour (AID 1224875). Further: series mostly up to about 77 µM; nearly all actives have a fitted effect of over 45% in size. The method in brief:
as §3

Test [17] can be described thus: A CellTox Green Cytotoxicity Assay to monitor cytotoxicity in HepG2 cells - 24 hour (AID 1224878). Further: nearly all actives have a fitted effect of over 45% in size. The procedure, abridged: as §6
Test [18] is described as follows: A CellTox Green Cytotoxicity Assay to monitor cytotoxicity in HepG2 cells - 40 hour (AID 1224879). Further: nearly all actives have a fitted effect of over 40% in size. The procedure, abridged: as §6
On the % scale 0 is the no-effect control and ±100 the full control effect.

On to `CCOP(=O)(O)OCC` (tested in a mixture with another compound), for which the Potency entry in test [1], in test [2], in [7], in test [11] and in test [15] was “inactive” throughout. Moreover, the molecule was called inactive in test [3]. Moreover, the Potency result in test [4] is “inactive and 28.2 µM (active)”; in [5] it was “inactive and 48.6 µM (active)”; in test [6] it was “inactive and 4.33 µM (active)”; in [8], “inactive and 43.3 µM (active)”; in [9] it was “inactive and 24.3 µM (active)”; in test [10], “inactive and 24.3 µM (active)”. For the same molecule, the Potency in [12] was 2.43 µM (active); in test [13], “inactive and 43.3 µM (active)”; in [14], “inactive and 48.6 µM (active)”. For the same molecule, the max response in test [12] was 4.04% (inactive).

For `CCOS(=O)(=O)OCC`, the Potency result in test [1], in test [2], in test [4], in test [5], in test [6] and in test [7] was “inactive” in each case. Also, the Potency entry in test [9], in test [10], in test [11], in test [16], in [13] and in test [14] was “inactive” throughout. Moreover, the Potency result in [17] and in [15] was “inactive” in each case. Besides, in test [3], the result was inactive. Moreover, the max response in [12] is 6.05% (inactive).

As for `CCC/C=N/O`, the Potency entry in test [1], in test [2], in test [4], in [5], in test [6] and in test [7] was “inactive” each time. The Potency entry in test [8], in test [9], in test [10], in test [11], in test [16] and in test [13] was “inactive” throughout. In addition, the Potency entry in [14], in [18] and in test [15] was “inactive” each time. Further, the outcome in test [3] was inactive. The max response in test [12] is -8.66% (inactive) and 0.163% (inactive).

Regarding `CC1CC(=O)O1` (centres undefined), the Potency entry in test [1], in [2], in test [4], in test [5], in test [6] and in [7] was “inactive” throughout. For the same molecule, the Potency result in test [8], in test [9], in test [10], in [11], in test [16] and in [13] was “inactive” throughout. Further, the Potency entry in test [14], in test [17] and in test [15] was “inactive” each time. For the same molecule, the molecule was called inactive in [3]. In addition, in test [12], the max response was 4.47% (inactive) and -6.16% (inactive).

On to `CC(C)(C#N)N=NC(C)(C)C#N`, for which the Potency entry in test [1], in test [2], in test [4], in test [5], in [6] and in test [7] was “inactive” throughout. For the same molecule, the Potency entry in [9], in test [10], in [11], in test [16], in [13] and in [14] was “inactive” each time. The Potency entry in test [17], in test [18] and in [15] was “inactive” each time. Further, the call in test [3] was inactive. In test [12], the max response was 5.82% (inactive) and -2% (inactive).

For `COc1ccc(CO)cc1`, the Potency result in test [1], in test [2], in test [4], in test [5], in test [6] and in [7] was “inactive” each time. Further, the Potency entry in test [8], in [9], in test [10], in test [16], in test [13] and in [14] was “inactive” throughout. Besides, the Potency result in [17], in test [18] and in [15] was “inactive” throughout. Moreover, in test [3], the molecule was called inactive. In addition, the max response in test [12] is 11.4% (inactive) and -15.8% (inactive).

Take `C=CC(Cl)CCl` (centres undefined): the Potency result in test [1], in test [2], in test [4], in test [5], in [6] and in [7] was “inactive” throughout. For the same molecule, the Potency result in test [8], in test [9], in [10], in [16], in [13] and in [14] was “inactive” throughout. Also, the Potency entry in test [18] and in test [15] was “inactive” each time. In test [3], the molecule was classed as inactive. The max response in [12] was 19.1% (inactive) and 0.374% (inactive).

Turning to `CCOC(=O)c1ccccc1N`, the Potency entry in [1], in test [2], in [4], in [5], in [6] and in test [7] was “inactive” each time. For the same molecule, the Potency entry in test [8], in [9], in test [10], in [16], in test [14] and in test [15] was “inactive” in each case. The call in test [3] was inactive. For the same molecule, the max response in test [12] is -0.283% (inactive) and 0.344% (inactive). Also, the Potency result in [13] was “inactive and 49 µM (active)”.

As for `ClCc1ccccn1`, the Potency entry in test [1], in test [2], in test [4], in test [5], in test [6] and in test [7] was “inactive” in each case. In addition, the Potency entry in test [8], in [9], in [10], in [11], in [16] and in test [13] was “inactive” throughout. Moreover, the Potency result in test [14], in test [17], in test [18] and in [15] was “inactive” in each case. Further, the result in test [3] was inactive. The max response in test [12] was 0.166% (inactive) and 14.2% (inactive).

`C[C@]12CC[C@H]3[C@@H](CCC4=CC(=O)CC[C@@H]43)[C@@H]1CC[C@@H]2O`: the Potency result in [1], in [4], in test [5], in test [6], in [7] and in test [8] was “inactive” throughout. Besides, the Potency entry in test [9], in test [10], in test [11], in test [16], in [13] and in [14] was “inactive” in each case. Further, the Potency entry in test [17], in test [18] and in test [15] was “inactive” each time. The Potency in test [2] was 99.8 µM (active). Also, in test [3], the molecule was classed as inactive. The max response in [12] was -22.5% (inactive).

As for `[CH3][Sn]([Cl])([Cl])[Cl]`, the Potency entry in test [1], in test [2], in [4], in [5], in [6] and in test [7] was “inactive” each time. Besides, the Potency entry in test [8], in test [9], in test [10], in test [16], in test [13] and in test [14] was “inactive” in each case. Further, the Potency entry in test [17], in test [18] and in test [15] was “inactive” each time. Besides, the call in [3] was inactive. Further, the max response in test [12] was 17% (inactive) and 3.42% (inactive).
